Most compounds without a hit are left out; they make up all but 6.1% or so of the library.
D1 agonist – agonists of human D1 dopamine receptor | HEK293 T-REx D1 cells, calcium flux, agonist mode | activation, % at 2 µM | 1% of 360,000 active | AID 504660; in the data active means activation above about 30%; further: 0% is about no effect
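Inducible HEK293 T-REx D1 cells, force-coupled to calcium signalling, were plated at 4000 cells/well with tetracycline and held overnight at 30 C. After no-wash calcium dye loading, compound-evoked calcium rise over 180 s flagged agonists.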
DRD3 agonist – agonists of human D3 dopamine receptor; P35462; D3R DiscoveRx beta-arrestin cells, luminescence, 90 min; max activation, %; 0.58% of 410,000 active; AID 652048; in the data active means max activation above about 30%; further: 0% is about no effect
Target sequence (P35462 whole entry, looked up): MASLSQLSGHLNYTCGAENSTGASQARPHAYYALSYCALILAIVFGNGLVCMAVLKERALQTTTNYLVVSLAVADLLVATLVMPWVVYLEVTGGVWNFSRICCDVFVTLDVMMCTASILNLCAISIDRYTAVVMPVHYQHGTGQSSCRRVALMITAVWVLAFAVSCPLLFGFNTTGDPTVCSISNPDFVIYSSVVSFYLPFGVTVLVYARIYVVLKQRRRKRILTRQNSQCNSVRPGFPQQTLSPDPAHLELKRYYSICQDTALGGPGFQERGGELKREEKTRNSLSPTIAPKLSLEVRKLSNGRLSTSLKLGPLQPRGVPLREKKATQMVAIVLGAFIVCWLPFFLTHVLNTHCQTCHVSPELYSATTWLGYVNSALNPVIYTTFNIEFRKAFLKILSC
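Cells at 1500/well, incubated overnight, then treated with pinned compounds (dopamine as control) for 90 min at 37 degrees C. DiscoveRx reagent added for 30 - 60 minutes at room temperature; luminescence read.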
D1 PAM – enhances dopamine response at the human D1 receptor; 0.036% of 360,000 active; potentiation, % at 10 µM; HEK293 TREx D1 cells, calcium flux, dopamine EC20 potentiation; in the data active means potentiation above about 30%; further: 0% is about no effect
D1 antagonist – antagonists of human D1 dopamine receptor | P21728 | HEK293 TREx D1 cells, calcium flux, dopamine EC80; hits give low values | activity change, negative = inhibition, % at 10 µM | 3.2% of 360,000 active | AID 504652; in the data active means activity change below about -30%; further: on the % scale 0 is the no-effect control and ±100 the full control effect
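Inducible Hek293 Trex D1 cells (tetracycline, overnight, 30 C). Calcium dye 30–90 min RT. Antagonist mode: EC80 dopamine added after 180 s compound read.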
D3 antag – D3 dopamine receptor (human) antagonism; D3R cells, DiscoveRx beta-arrestin luminescence, antagonist mode; hits give low values; 2.5% of 360,000 active; max response, negative = inhibition, %; in the data active means max response below about -50%; inconclusive means no clear call, values can overlap the other calls; further: on the % scale 0 is the no-effect control and ±100 the full control effect
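Cells plated overnight at 1500 cells/well, then exposed to library compounds with dopamine controls for 90 minutes at 37 degrees C. DiscoveRx reagent added for 30–60 minutes at room temperature; luminescence read, quantitative HTS format.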
Numbers without * were called inactive; ? = inconclusive; . = no result shown.

SMILES	D1 agonist	DRD3 agonist	D1 PAM	D1 antagonist	D3 antag
COc1ccc(CC(=O)NNC(=O)Cc2ccc(OC)cc2)cc1	0.9	.	0.6	-10.4	.
Cc1ccc(CNC(=O)c2nc(-c3ccc(Cl)cc3)n3c2CCCCC3)cc1	1.1	-13.1	2.0	18.0	.
Cc1cc(C)nc(N/N=C/C2=C(N3CCOCC3)C(=C/c3ccccc3)/CC2)n1	0.0	13.0	-11.6	-44.6*	-17.2
O=C(Nc1ccc(Oc2ccccc2)nc1)C1CCN(Cc2cccc(F)c2)CC1	9.5	-17.4	2.1	-27.9	-5.7
CN(C(=O)CSc1nc2ccccc2n1CC(=O)NCc1ccc(F)cc1)c1ccc(F)cc1	10.7	-12.4	0.0	-31.8*	.
COc1ccc(C(=O)NC2CC2)cc1OC1CCN(Cc2cc(C)cc(C)c2)CC1	0.5	-0.8	-19.4	-50.7*	17.0
Cc1ncc(C)c2c([N+](=O)[O-])cccc12	.	-2.9	.	.	-22.1
COc1cccc(-c2nnc(-c3ccccc3NC(=O)c3cccc(C(F)(F)F)c3)o2)c1	-0.7	5.4	-0.1	19.8	.
CC(C(=O)c1ccccc1)[n+]1cccc(Br)c1 (stereo unspecified)	3.2	-5.4	0.2	2.5	-71.4*
COc1cc(OC)c2c(-c3ccccc3)cc(=O)oc2c1C(CCN1CCOCC1)c1ccc(N(C)C)cc1 (stereo unspecified)	.	0.0	.	.	0.0
Cc1ccc(C)c(Cn2c(=O)n(Cc3ccco3)c(=O)c3oc4ccccc4c32)c1	1.3	-16.7	-3.7	10.1	.
CCOc1ccc(-c2cc(NC(=O)c3c(F)cccc3F)c(C(=O)O)s2)cc1	0.4	-14.0	-8.2	-48.7*	-18.8
CC(CCc1ccccc1)N1CCN(Cc2ccccc2)CC1 (stereo unspecified)	1.1	-11.7	-6.9	8.4	-87.1*
O=C(NCCSCc1ccccc1Cl)C1CCN(S(=O)(=O)Cc2ccccc2)CC1	-1.4	4.8	-0.8	6.7	.
O=C(Nc1ccc(S(=O)(=O)N2CCN(Cc3ccccc3)CC2)cc1)c1cnccn1	12.7	-3.0	-2.6	-36.2*	8.8
COc1ccc(S(=O)(=O)c2c(Nc3c(C)cccc3C)sc(C(=O)c3ccc4c(c3)OCO4)c2N)cc1	31.4*	-11.7	-0.8	12.8	.
COC(=O)c1sc(N2C(=O)c3oc4ccc(C)cc4c(=O)c3C2c2ccc(O)c(OC)c2)nc1C (stereo unspecified)	-0.3	-4.9	1.1	15.8	.
Cc1nc2ccccc2cc1OCc1ccccc1	16.8	5.1	-6.7	-59.0*	7.7
CC(C)CC(C(=O)NC(=O)NCc1ccccc1)N1C(=O)c2ccccc2C1=O (stereo unspecified)	1.5	-10.2	-9.4	-78.8*	0.0
CC1CN(C(=O)N2c3ccccc3Sc3ccccc32)CC(C)O1 (stereo unspecified)	2.4	0.6	-13.7	-33.5*	-2.7
Cc1ccc(C(C(=O)NC(C)(C)C)N(CC2CCCO2)C(=O)CCC(=O)Nc2ccccn2)cc1 (stereo unspecified)	1.0	48.0*	-6.0	7.9	5.8
Cc1cccc(OCCCCCn2ccnc2)c1C	45.8*	-3.0	-6.1	2.5	0.0
COc1ccc(C(=O)CN2C(=O)c3ccccc3S2(=O)=O)cc1	3.8	0.0	-0.3	-17.9	1.6
O=C1OC(CO)CN1Cc1ccccc1 (stereo unspecified)	0.1	-2.5	3.5	-40.3*	-6.3
CCc1ccc(S(=O)(=O)c2c[nH]c3cc(OC)c(OC)cc3c2=O)cc1	-0.6	7.8	-3.8	-42.9*	.
SMILES	D1 agonist	DRD3 agonist	D1 PAM	D1 antagonist	D3 antag
CCC(C(=O)Nc1ccc(C(=O)OC)cc1)n1nc(-c2ccc(C)cc2)c2c(c1=O)CCCC2 (stereo unspecified)	2.2	-14.6	-2.2	6.5	.
CC(Oc1ccccc1F)C(=O)NCC1(N2CCOCC2)CCCCC1 (stereo unspecified)	-1.2	-8.8	-0.2	1.8	.
O=C(NC1CCN(Cc2ccccc2)CC1)c1cccc(NS(=O)(=O)c2ccc(Br)cc2)c1	.	-27.5	.	.	-109.0*
COc1ccc(C(=O)N/N=C(/C)c2cccc(NC(=O)c3ccccc3F)c2)cc1	4.0	5.7	3.0	-5.4	8.4
CC(=O)N1CCc2c(sc3c2c(=O)n(CCc2ccccc2)c(=O)n3Cc2ccc(F)cc2)C1	4.7	-11.3	-4.0	12.4	.
Cc1ccc(S(=O)(=O)N2c3ccccc3OCC2C(C)(C)C)cc1 (stereo unspecified)	0.8	-5.3	-6.0	-0.1	-14.5

Assay outcomes (PubChem)
